Experiment in all cases: qHTS profiling for inhibitors of Plasmodium falciparum proliferation (AID 504749); note: nearly all actives have a fitted effect of over 60% in size
What all share (conditions): P. falciparum in erythrocytes, SYBR Green DNA, 72 h; series mostly up to 28.7 µM
In general terms: Quantitative high-throughput screening tests each substance at several concentrations.

In one test the test system is CP250. In a few lines: (§1)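 Readout was DNA-dye fluorescence from lysed cultures, ex 485/em 535 nm. Parasitized red cells had grown 72 h with compound; data scaled between 0.29 uM artemisinin and DMSO wells and corrected using vehicle-only plates.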
The test system of a further test is CP262. In a few lines:
as §1

Another test deals with CP266. In a few lines:
as §1

Another test relates to CP260. In a few lines:
as §1

A further test has as its system CP268. The procedure, abridged: as §1
Another test relates to CP238. The procedure, abridged: as §1
The test system of the next test is CP247. In a few lines: as §1
For another test, the system named is CP256. The procedure, abridged: as §1
Another test relates to CP265. In a few lines:
as §1

The test system of a further test is CP252. The procedure, abridged: as §1

Structures are written as SMILES. Results filed as inconclusive are left out. Calls of active or inactive are those of the source. Calls come from the whole dose curve; as a rule, active = well fitted inhibition curve with a large enough effect; inconclusive = small, poorly fitted or top-dose-only effect; inactive = flat fitted curve, though single readings scatter.
Potency is the fitted concentration of half-maximal effect.

Take `Cc1c(O)cccc1C(=O)N[C@@H](CSc1ccccc1)[C@H](O)CN1C[C@H]2CCCC[C@H]2C[C@H]1C(=O)NC(C)(C)C`: the Potency entry with CP250, in the test on CP262 and with CP266 was “inactive” throughout.
In the case of `C[C@]12C[C@H](O)[C@H]3[C@@H](CCC4=CC(=O)CC[C@@]43C)[C@@H]1CC[C@@H]2C(=O)CO`, the Potency entry in the test with CP260, with CP262, with CP266 and with CP268 was “inactive” in each case.
Consider `CCOc1nc2cccc(C(=O)O)c2n1Cc1ccc(-c2ccccc2-c2nn[nH]n2)cc1`, for which the Potency result in the test with CP238, in the test with CP247, in the test on CP250, with CP256, in the test on CP260 and in the test with CP262 was “inactive” each time. In addition, the Potency result in the test on CP265 and in the test with CP266 was “inactive” each time.
Regarding `CNCCC(Oc1ccc(C(F)(F)F)cc1)c1ccccc1` (configuration not stated), the Potency result with CP262 and in the test with CP266 was “inactive” each time.
Regarding `NC(=O)N/N=C/c1ccc([N+](=O)[O-])o1`, the results for the Potency in the test with CP260 and with CP265 were 10 µM (active) and 8.91 µM (active), respectively. Besides, the Potency result with CP266 is “inactive”.
Regarding `CSc1ccc2c(c1)C(N1CCN(C)CC1)Cc1ccccc1S2` (configuration not stated), the Potency entry with CP250, in the test with CP256, with CP262, in the test on CP265 and in the test on CP266 was “inactive” each time. In the test with CP260, the Potency was 10 µM (active).
`CN1CCCCC1CCN1c2ccccc2Sc2ccc(S(C)=O)cc21` (configuration not stated): the Potency result in the test with CP247, with CP252, in the test with CP262 and with CP266 was “inactive” in each case.
As for `OCCN1CCN(CCCN2c3ccccc3Sc3ccc(Cl)cc32)CC1`, the Potency in the test on CP247 was 2.51 µM (active); in the test with CP252 it was 3.55 µM (active); in the test on CP256, 3.98 µM (active); in the test on CP260, 3.16 µM (active); with CP265, 3.55 µM (active). Besides, the Potency entry in the test with CP266 is “inactive”.
Consider `Nc1ccc(S(=O)(=O)Nc2ccc(Cl)nn2)cc1`, for which the Potency result in the test on CP260, with CP266 and with CP268 was “inactive” each time.
With `CCOC(CN1CCN(CC(C)C(=O)c2ccccc2)CC1)c1ccccc1` (configuration not stated), the Potency result in the test on CP238, in the test on CP250, in the test on CP252, in the test on CP256, in the test with CP260 and in the test on CP262 was “inactive” in each case. For the same compound, the Potency result in the test on CP266 and in the test on CP268 was “inactive” each time.

These data come from PubChem BioAssay (NCATS).
